Source: PubChem
Compounds with a hit are over-represented: about 3.9% of the library has one in this group of screens.
D1 antag: Antagonist of Human D 1 Dopamine Receptor: qHTS; D(1A) dopamine receptor (Homo sapiens), P21728; HEK293 TREx D1 cells, calcium flux, dopamine EC80; hits give low values; activity change, negative = inhibition, % at 10 µM; 360,000 tested, 3.2% active; AID 504652, 2011; in the data active = activity change below about -30%
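Using tetracycline-induced force-coupled D1 Hek293 cells and a calcium dye, signals were followed for 180 s after compound, then for 180 s after EC80 dopamine, to detect inhibitors.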
D1 potentiator: Potentiators of Human D1 Dopamine Receptor: qHTS. D(1A) dopamine receptor (Homo sapiens), P21728. potentiation, % at 10 µM. 360,000 tested, 0.036% active. HEK293 TREx D1 cells, calcium flux, dopamine EC20 potentiation; in the data active = potentiation above about 30%
GALK inh: qHTS Assay for Inhibitors of Human Galactokinase (GALK). P51570. Purified GALK, Kinase-Glo residual ATP luminescence. Potency, µM (doses to about 57.5 µM), actives largely listed as inhibitors. 270,000 tested, 0.007% active
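ATP-depletion format; final 35 uM ATP, 100 uM D-galactose, 5 nM enzyme; pH 8.0 HEPES/Mg2+ buffer; 60 min RT; luminescence read 10 min after detection reagent.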
Eya2 phos inh: qHTS Assay for Inhibitors of the Phosphatase Activity of Eya2; recombinant Eya2, OMFP fluorescence dephosphorylation (OMFP is methylfluorescein phosphate); Potency, µM (titrated, usually from 76.9 µM), usual class: inhibitors; Protein phosphatase EYA2 (Homo sapiens), O00167; 330,000 tested, 0.006% active
Target sequence (O00167 whole entry, looked up): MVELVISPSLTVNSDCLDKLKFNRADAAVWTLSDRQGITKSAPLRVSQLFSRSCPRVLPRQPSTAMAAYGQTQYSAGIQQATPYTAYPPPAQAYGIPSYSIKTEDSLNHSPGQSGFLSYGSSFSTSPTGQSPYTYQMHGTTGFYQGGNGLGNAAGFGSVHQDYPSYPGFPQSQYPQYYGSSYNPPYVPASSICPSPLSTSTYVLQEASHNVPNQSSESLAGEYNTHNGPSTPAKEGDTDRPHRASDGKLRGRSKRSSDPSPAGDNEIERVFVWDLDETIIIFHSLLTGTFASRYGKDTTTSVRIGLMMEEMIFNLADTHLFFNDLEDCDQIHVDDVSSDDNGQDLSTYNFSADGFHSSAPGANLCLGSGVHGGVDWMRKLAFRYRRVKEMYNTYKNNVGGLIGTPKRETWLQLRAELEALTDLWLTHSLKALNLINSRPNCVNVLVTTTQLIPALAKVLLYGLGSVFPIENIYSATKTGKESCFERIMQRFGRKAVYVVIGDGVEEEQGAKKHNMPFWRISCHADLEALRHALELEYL
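Eya2 protein (added as 0.2 uM solution) was preincubated with compound for 10 min at ambient temperature in 50 mM HEPES pH 7.5, 50 mM NaCl, 5 uM MgCl2, 0.05% BSA, 1 mM DTT. OMFP (added at 50 uM) then reacted 10 min; fluorescence read at 485/525 nm.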
USP2a block: qHTS Assay for Inhibitors of Ubiquitin-specific Protease USP2a Using CHOP2 as the Reporter. 330,000 tested, 0.01% active. USP2 core, Ub-CHOP2 coupled fluorogenic reporter, 485/531. Ubiquitin carboxyl-terminal hydrolase 2 (Homo sapiens), O75604. Potency, µM (doses to about 38.3 µM), most hits filed as inhibitors
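Deubiquitinase activity read as fluorescence (485/531 nm) after Ub-CHOP2 cleavage activates the enterokinase reporter on its substrate; USP2 core 10nM, Ub-CHOP2 and substrate 25nM each, 30min compound preincubation then 60min RT; data normalized to NEM, curves fitted.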
D1 ag: Allosteric Agonists of the Human D1 Dopamine Receptor: qHTS | HEK293 T-REx D1 cells, calcium flux, agonist mode | activation, % at 2 µM | 360,000 tested, 1% active | AID 504660, 2011; in the data active = activation above about 30%
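Tetracycline-induced HEK293 TREx D1 cells, force-coupled to calcium signalling, were dye-loaded with a no-wash calcium kit. Compound was pin-added after a 10 s baseline. Fluorescence was read kinetically at 1 cycle/s for 180 s, with calcium rises flagged as agonism.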
Numbers stand for hits; . = inactive; ? = inconclusive; / = not tested or not shown. Unless noted, calls follow the shape of the dose curve; as a rule, active = well fitted inhibition curve with a large enough effect; inconclusive = small, poorly fitted or top-dose-only effect, or effect the other way; inactive = flat fitted curve, though single readings scatter.

SMILES | D1 antag | D1 potentiator | GALK inh | Eya2 phos inh | USP2a block | D1 ag
Cc1cc2c(c(=O)n1CCc1ccccc1)C(C(C)C)C(C#N)=C(N)O2 (configuration not stated) | -32 | . | . | . | . | .
COc1ccc(Cl)cc1NC(=O)C(OC)c1ccccc1 (configuration not stated) | . | . | . | . | . | .
O=C(CN1CCN(c2cccc(C(F)(F)F)c2)CC1)NCc1ccccc1 | -44.7 | . | . | . | . | .
c1ccc(COCCN2CCN(CCOCc3ccccc3)CC2)cc1 | . | . | . | . | . | .
Cc1cccc(C)c1NC(=O)C(NC=O)c1ccccc1Cl (configuration not stated) | -83.0 | . | . | . | . | .
CC(C)C[C@H]1CN=C(Nc2ccccc2)N1CC1CCCCCC1 | -31 | . | / | . | . | .
CN(C)c1ccc(C=C(c2nnnn2-c2ccccc2)c2nnnn2-c2ccccc2)cc1 | . | . | . | . | . | 61
COc1ccc(C(=O)c2cc3c(cc2[N+](=O)[O-])OCCO3)cc1 | -32 | . | . | . | . | .
CCC(C)NC(=S)N1CCN(C(c2ccccc2)c2ccccc2)CC1 (configuration not stated) | -31 | . | . | . | . | .
CC(C)(O)CC[C@@H](O)[C@](C)(O)C1CC[C@@]2(O)C3=CC(=O)[C@]4(O)C[C@@H](O)[C@@H](O)C[C@]4(C)C3CC[C@]12C (some centres not stated) | -33 | . | / | . | . | .
O=C(COc1ccccc1)Nc1c(C(=O)N2CCN(c3ccc(F)cc3)CC2)oc2ccccc12 | -31 | . | / | / | / | .
CCOc1ccc(/C=N/n2cnnc2)cc1 | . | . | . | . | . | .
COc1ccc(NC(=O)Cn2nc(-c3ccncc3)ccc2=O)cc1Cl | . | . | / | / | / | .
Cc1ccc(C(=O)NN2C(=O)/C(=C/c3cn(C)c4ccccc34)SC2=S)cc1 | . | . | . | . | . | 65.0
CC(C)(C)n1nc(C2CC2)cc1NC(=O)Nc1ccc(Cl)cc1 | -40.8 | . | . | . | . | .
COc1ccc(OCC(=O)OCC(=O)NC2CC2)cc1 | . | . | / | . | . | .
COc1ccc(Br)cc1S(=O)(=O)N1CCN(S(=O)(=O)c2ccc3c(c2)OCCO3)CC1 | . | . | / | / | / | .
Cc1ccc(-c2nnn(CC(=O)N(CC(=O)NCCC(C)C)c3ccc(F)cc3)n2)cc1 | . | . | / | / | / | .
CCOC(=O)C1CCN(C(=O)Cn2nc(C)n3c(cc4sccc43)c2=O)CC1 | -41.7 | . | / | / | / | .
O=C(COc1ccc(F)cc1)NCC(c1ccc(Cl)cc1)N1CCCCC1 (configuration not stated) | . | . | / | / | / | .
O=C(Nc1ccncc1)C1c2ccccc2Oc2ccccc21 | . | . | . | . | . | 44
O=C(O)COc1ccccc1/C=N/NC(=O)CSc1nnc(SCc2ccc(Cl)cc2)s1 | . | . | / | . | . | .
Cc1ccccc1CNC(=O)CN(c1cccc([N+](=O)[O-])c1)S(C)(=O)=O | . | . | . | . | . | .
CCN(CC)c1nc2c(c(=O)[nH]c(=O)n2C)n1CCOc1ccccc1 | . | 35 | . | . | . | .
COc1ccc(OCCSc2ccc(S(=O)(=O)N3CCCC3)cn2)cc1 | . | / | / | . | . | .
SMILES | D1 antag | D1 potentiator | GALK inh | Eya2 phos inh | USP2a block | D1 ag
Cc1cc(OCCN2CCOCC2)ccc1Cl | -93.9 | . | . | . | . | .
COc1ccc(Nc2ccnc3ccccc23)cc1 | -43 | . | . | . | . | .
O=C(CN1CCC(C(=O)c2ccc(F)cc2)CC1)Nc1ccc(F)cc1 | . | . | . | . | . | .
CCN(CC)C(=O)Cn1cc(SCC(=O)Nc2cc(OC)ccc2OC)c2ccccc21 | . | . | / | / | / | .
COC(=O)c1c(N)nc(C)n1-c1ccc(OC)cc1 | . | 41.4 | . | . | . | .
CCOC(=O)c1scc(-c2ccc(C)cc2)c1S(=O)(=O)N1CCN(c2ccccc2F)CC1 | . | . | / | / | / | .
CC(C)(C)c1ccc(NC(=O)c2ccsc2)cc1 | -31.2 | . | . | . | . | .
Cc1ccc2oc(-c3ccc(Cl)cc3)c(O)c(=O)c2c1 | . | . | / | / | / | 71
O=C1/C(=C\c2cc(Cl)c(O)c(Cl)c2)SC(=S)N1Cc1ccccc1 | -85.4 | . | ? | ? | ? | 412.5
COC(=O)c1ccccc1NC(=O)Cn1c(=O)n(-c2cccc(OC)c2)c(=O)c2c(C)c(C(=O)N(C)C)sc21 | -35 | . | / | / | / | .
COc1cc(CSc2nnnn2-c2ccc(C)cc2)cc(OC)c1OC | . | . | . | . | . | 39
O=C1CN(C(=O)COC(=O)c2cccc(OCc3ccccc3)c2)c2ccccc2N1 | -89.4 | . | . | . | . | .
O=S(=O)(NCC(c1ccco1)N1CCOCC1)c1ccc(F)cc1 (configuration not stated) | / | . | / | / | / | .
CC(=O)c1ccc(OC(C)C)c(CN2CCCCC2)c1 | . | . | . | . | . | .
Cc1ccc(-n2ncc3c(=O)n(Cc4ccccc4C)cnc32)cc1C | . | . | / | / | / | .
CC(C)(C)c1ccc(/C=C2\Oc3cc(O)ccc3C2=O)cc1 | -46.4 | . | . | . | . | .
CC(OC(=O)/C(C#N)=C/c1ccc(N(C)C)cc1)C(=O)N(C)c1ccccc1 (configuration not stated) | . | . | / | ? | . | 70.0
Cc1ccc(NC(=O)C2CCCN2S(=O)(=O)c2ccc3c(c2)CCCC(=O)N3)cc1C (configuration not stated) | . | . | / | / | / | .
COc1ccc(CCNC(=O)CCCn2c(=O)c3ccccc3n(Cc3ccccc3C#N)c2=O)cc1OC | . | . | / | / | / | .
C=CCn1c(O)c(N=Nc2ccccc2)c2ccccc21 | . | . | . | . | . | .
Cc1cc(C(=O)N2CCCC(C(=O)c3ccc(Cl)cc3C)C2)no1 (configuration not stated) | -35 | . | . | . | . | .
